# Calb FLC – C. albicans growth modulation with fluconazole; C. albicans CaCi-2 (fluconazole-resistant clinical isolate) + fluconazole, Alamar Blue growth, 48 h; growth inhibition, % (no concentration beside the values); 0.57% of 300,000 active;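 active means growth inhibition above about 58% in most replicates, limit read from the data, passing the limit was not always enough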;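 further: all wells also contain fluconazole at 8 µg/ml as a sub-toxic cotreatment; 0% = median of DMSO wells and 100% = median of geldanamycin control wells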
# SKKanGAS inh – SKKanGAS growth inhibition; S. pyogenes SKKanGAS, kanamycin growth, BacTiter-Glo, 6 h; inhibition, % at 7.5 µM; 1.3% of 300,000 active;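 active means mean replicate score, as percent of positive control median, at least 50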;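 further: strain carries kanamycin resistance gene driven by streptokinase promoter and grows in 40 µg/ml kanamycin; loss of luminescence reflects streptokinase promoter inhibition or plain growth inhibition; 0% = median of DMSO wells and 100% = positive control at its reference dose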
# tim10-1 inh – growth inhibitors of tim10-1 mutant yeast; S. cerevisiae tim10-1 ts strain growth, BacTiter-Glo, 24 h; 2.2% of 330,000 active; inhibition, % at 20 µM; AID 463190;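 active means inhibition of at least 40%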;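 further: mutant grown at 25 °C; 0% = DMSO wells with yeast and 100% = wells holding no yeast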
# PfHsp90 set2 – reduces growth (ATP signal) of yeast expressing P. falciparum Hsp90; S. cerevisiae expressing PfHsp90, BacTiter-Glo ATP, 48 h; yeast lacking PDR1 and PDR3 efflux regulators; inhibition, % at 9.4 µM; 0.32% of 310,000 active; AID 504621;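 active means every replicate shows inhibition above about 80%, whatever the replicate mean, limit read from the data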;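 further: 0% = DMSO neutral controls and 100% = 20 µM radicicol positive controls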
# tim23-1 inh – growth inhibitors of tim23-1 mutant yeast. S. cerevisiae tim23-1 growth, BacTiter-Glo luminescence, 24 h. inhibition, % at 20 µM. 1.3% of 330,000 active. AID 463212;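 active means growth inhibition of the mutant yeast at or above 50%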;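 further: temperature-sensitive mutant grown at 25 °C; plate controls were DMSO-treated mutant yeast for no effect and medium wells lacking yeast for full effect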
# TIM10 inh – growth inhibitors of TIM10 yeast strain | S. cerevisiae TIM10 strain growth, BacTiter-Glo luminescence, 24 h | inhibition, % at 10 µM | 1.4% of 330,000 active;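 active means inhibition of 40% or more at the single tested concentration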;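 further: wild-type TIM10 isogenic control strain grown at permissive 25 °C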
# tim10-1 conf – tim10-1 yeast growth inhibition, confirmed | shares compounds with tim10-1 inh | S. cerevisiae tim10-1 ts strain growth, BacTiter-Glo, 24 h | inhibition, % at 20 µM | 56% of 7,400 active;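 active means inhibition of yeast growth at or above a set limit in either of two repeat tests at 20 µM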;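 further: tim10-1 mutant grown at permissive 25 °C to find synthetic lethal compounds; 0% = DMSO yeast wells and 100% = medium wells without yeast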
# TIM10 conf – TIM10 yeast growth inhibition, confirmed; S. cerevisiae tim10 strain growth, BacTiter-Glo luminescence, 24 h; inhibition, % at 10 µM; 63% of 4,600 active; shares compounds with TIM10 inh;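 active means inhibition of yeast growth at or above a set limit in either of two replicates at 10 µM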;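 further: this counterscreen used the strain with wild-type TIM10; 0% = yeast with DMSO and 100% = medium wells lacking yeast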
# * hit, by the source's call; ? = inconclusive; nt = not tested or not shown. Rows were chosen to be rich in hits. Some 4.7% of all compounds tested hit in one or more screens of this group.
SMILES,Calb FLC,SKKanGAS inh,tim10-1 inh,PfHsp90 set2,tim23-1 inh,TIM10 inh,tim10-1 conf,TIM10 conf
CSc1ccc(S(=O)(=O)NCc2ccc(Cl)cc2Cl)cc1,-1,-5,47*,1,40,46*,39*,39*
CCc1cccc(C)c1NC(=S)NCc1ccc2[nH]c(C)cc2c1,-3,7,51*,-30,49,48*,25,37*
Cc1ccc(-c2csc(=S)[nH]2)cc1,18,1,20,-4,27,19,nt,nt
O=[N+]([O-])c1ccc(-[n+]2ccc3ccccc3c2)c([N+](=O)[O-])c1,42,6,58*,-13,49,50*,52*,52*
Cc1cc(NC(=O)COC(=O)C(Nc2ccc(C(F)(F)F)cc2Cl)C(C)C)no1 (stereo not given),-1,29,53*,15,43,50*,23,43*
FC(F)Sc1ccc(NC(=S)NCc2ccccc2)cc1,-13,-11,48*,-22,44,56*,41*,44*
O=C(O)c1ccc2c(c1)C(=O)N(CCc1ccccc1)C2=O,-5,-1,-9,14,-5,1,nt,nt
Cc1ccnc(NS(=O)(=O)c2ccc(NC(=O)c3cc(-c4ccccc4)nc4ccccc34)cc2)n1,2,24,23,16,1,-14,nt,nt
Cc1ccc2nc(NC(=O)C3CCN(S(=O)(=O)c4cccc5nsnc45)CC3)sc2c1,-1,31,10,-17,-8,30,nt,nt
Cc1cccc(CN2C(=O)[C@H]3Cc4c([nH]c5ccccc45)C(C)(C)N3C2=O)c1,27,16,44*,nt,48,43*,35*,35*
CN(C(=O)Cn1nc(C(=O)O)c2ccccc2c1=O)C1CCCCC1,nt,nt,10,18,17,0,nt,nt
O=C(Nc1ccc(Cl)c(C(F)(F)F)c1)c1ccco1,nt,nt,46*,-52,44,51*,56*,12
COc1ccc(C(=O)/C=C/c2ccc(OC3CSC3)cc2)cc1OC,4,-3,42*,10,30,42*,28,10
CSc1ccccc1NC(=S)NC1CCCCC1,?,2,29,-10,25,-35,nt,nt
Cc1[nH]nc(-c2ccc(O)cc2O)c1-c1ccc(Cl)cc1,-29,-2,20,-4,41,17,nt,nt
CC(=O)Nc1nc(-c2ccc([N+](=O)[O-])cc2)cs1,19,-7,-7,25,-4,8,nt,nt
O=C1OC(c2ccc(F)cc2)=C/C1=C\c1ccc([N+](=O)[O-])o1,-3,68*,71*,nt,-142,64*,41*,59*
CCn1c(C)c(C(C)=O)c(N2CCN(c3cccc(Cl)c3)CC2)nc1=S,2,-10,44*,-20,13,9,16,nt
CCC(C)NC(=O)c1cc2c(=O)n3ccccc3nc2s1 (stereo not given),4,-15,21,18,26,-3,nt,nt
COc1ccc(NC(=O)CNC(=O)C2CCCCC2)cc1OC,nt,nt,2,27,-2,-5,nt,nt
N/N=C(/Cc1nc2ccccc2[nH]1)c1ccc([N+](=O)[O-])cc1,-3,12,42*,12,28,51*,50*,58*
Cc1ccc(-n2c(SCC(=O)N3CCCc4ccccc43)nnc2-c2cccnc2)c(C)c1,3,0,21,-11,17,18,nt,nt
Cc1cccc(OCC(=O)N2CCN(C(=O)COc3ccc(Cl)cc3)CC2)c1,0,-1,16,5,2,13,nt,nt
COc1ccccc1N1CCN(S(=O)(=O)CCNC(=O)CC2CCCCC2)CC1,-3,-2,12,nt,2,3,nt,nt
